In PubChem BioAssay (Tox21):
Inconclusive results are not listed. Calls of active or inactive are those of the source. Unless noted, the call rests on the fitted dose curve; in most records, active means well fitted curve in the direction sought with a large enough effect in the repeat runs; inconclusive means weak or mixed curves; inactive means no such curve, though single readings can be large; an effect the other way counts as inactive or inconclusive.

Experiments:
[1] = qHTS assay to identify small molecule antagonists of the vitamin D receptor (VDR) signaling pathway - cell viability counter screen (AID 743225); further: on the % scale 0 is the no-effect control and ±100 the full control effect; nearly all actives have a fitted effect of over 50% in size
In short: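 Cytotoxicity counter screen read by CellTiter-Glo luminescence (30 min, room temperature) in the same wells as the VDR-bla antagonist readout. HEK 293T VDR-UAS-bla cells had 16 h at 37C with compound and 3 nM (final) 1-alpha,25-dihydroxyvitamin D3, then 2 h with FRET substrate.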

[2] = qHTS assay to identify small molecule agonists of the NFkB signaling pathway - cell viability counter screen (AID 1159515; calls by dose curve; further: nearly all actives have a fitted effect of over 55% in size; further: potency means the concentration at half of the fitted maximal effect; on activity, negative = cytotoxic: on the % scale 0 is the no-effect control and ±100 the full control effect)
In short: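 Viability in NFkB-bla ME-180 cells was measured by CellTiter-Glo luminescence, 30 min room temperature, in wells already treated 5 hr with compounds and read for reporter FRET.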

[3] = qHTS assay to identify small molecule agonists of the endoplasmic reticulum stress response signaling pathway (AID 1159516; active means well fitted activation curve with a large enough effect in the signal ratio in the repeat runs, not every such curve was filed as active; the % refers to the signal ratio; further: on the % scale 0 is the no-effect control and ±100 the full control effect)
In short: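 ER stress element reporter (bla) in HeLa. 1,500 cells/well, overnight attachment; 5 hr compound; 2 hr RT substrate; dual-emission fluorescence.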

[4] = qHTS assay to identify small molecule agonists of the endoplasmic reticulum stress response signaling pathway - cell viability counter screen (AID 1159517; calls by dose curve; further: nearly all actives have a fitted effect of over 50% in size; further: potency means the concentration at half of the fitted maximal effect)
In short: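 Luminescence readout: CellTiter-Glo, 30 min RT, same wells as the ESRE-bla reporter read. HeLa ESRE-bla, 1,500 cells/well, o/n 37 C; cpd 5 hr 37 C/5% CO2.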

[5] = target: Nuclear receptor ROR-gamma (Homo sapiens) (UniProt P51449); test: qHTS assay to identify small molecule antagonists of the retinoid-related orphan receptor gamma (ROR-gamma) signaling pathway (AID 1159521; further: nearly all actives have a fitted effect of over 50% in size; further: potency means the concentration at half of the fitted maximal effect)
In short: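 Antagonist read-out: drop in luminescence (ONE-Glo) from an RORE-LUC reporter in CHO cells with doxycycline-inducible ROR-gamma; 2 hr compound pretreatment, 1 uM doxycycline, 16 hr incubation at 37 C.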

[6] = qHTS assay to identify small molecule agonists of the AP-1 signaling pathway - cell viability counter screen (AID 1159525; calls by dose curve; further: nearly all actives have a fitted effect of over 55% in size)
In short: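 ME-180 AP-1-bla, 2500 cells/well, Opti-MEM + 0.5% dialyzed FBS; overnight 37 °C; cpd 15-pt titration, 5 h 37 °C; CellTiter-Glo 30 min RT; luminescence read; normalised to TOAB and DMSO controls.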

[7] = qHTS assay to identify small molecule antagonists of the retinoid acid receptor (RAR) signaling pathway - cell viability counter screen (AID 1159551); further: on the % scale 0 is the no-effect control and ±100 the full control effect; nearly all actives have a fitted effect of over 35% in size
In short: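 Following overnight attachment, C3RL4 reporter cells received DMSO-dissolved compounds and then retinol (1 uM final). Six hours later at 37 C, ATP content was measured by CellTiter-Glo luminescence.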

[8] = qHTS assay to identify small molecule antagonists of the estrogen related receptor (ERR) signaling pathway from Tox21 library - cell viability counter screen (AID 1224834); further: nearly all actives have a fitted effect of over 30% in size; further: potency means the concentration at half of the fitted maximal effect
In short: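 Viability readout (CellTiter-Fluor fluorescence, 30 min at 37 C) multiplexed with the ERR assay; cells treated 17.5 h at 37 C with compounds delivered in DMSO.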

[9] = qHTS assay to identify small molecule agonists of the AP-1 signaling pathway (AID 1159526; calls by dose curve; further: on the % scale 0 is the no-effect control and ±100 the full control effect)
[10] = qHTS assay to identify small molecule agonists of the RXR signaling pathway - cell viability counter screen (AID 1159529); further: nearly all actives have a fitted effect of over 50% in size; further: potency means the concentration at half of the fitted maximal effect
In short: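 CellTiter-Glo luminescence gave viability in the wells also read for beta-lactamase. Cells (RXR-alpha-UAS-bla HEK 293T, 2% charcoal-stripped FBS medium) had 5 hr plating, then 16 hr compound exposure at 37 C; tetraoctyl ammonium bromide served as positive control.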

[11] = qHTS assay to identify small molecule antagonists of the retinoic acid receptor (RAR) signaling pathway (AID 1159552; further: nearly all actives have a fitted effect of over 50% in size; further: potency means the concentration at half of the fitted maximal effect)
In short: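 Luminescent RARE reporter read-out in C3RL4 cells: 6 hr co-treatment at 37 C of test compounds with retinol at 1 uM final. Cells plated overnight beforehand; luciferase reagent incubated 30 min at room temperature before reading.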

[12] = qHTS assay to identify small molecule antagonists of the retinoid-related orphan receptor gamma (ROR-gamma) signaling pathway - cell viability counter screen (AID 1159520)
In short: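 Tet-on ROR gamma CHO cells (1,000/well) were plated 4 hr, given compounds in DMSO for 2 hr at 37 C, then induced with 1 uM final doxycycline for 16 hr. Viability was read as ATP by CellTiter-Glo luminescence after 30 min.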

[13] = target: Retinoic acid receptor RXR-alpha (Homo sapiens) (UniProt P19793); test: qHTS assay to identify small molecule agonists of the RXR signaling pathway (AID 1159527; calls by dose curve; further: on the % scale 0 is the no-effect control and ±100 the full control effect; nearly all actives have a fitted effect of over 35% in size)
Chain of Retinoic acid receptor RXR-alpha (Homo sapiens) (P19793 whole entry, looked up): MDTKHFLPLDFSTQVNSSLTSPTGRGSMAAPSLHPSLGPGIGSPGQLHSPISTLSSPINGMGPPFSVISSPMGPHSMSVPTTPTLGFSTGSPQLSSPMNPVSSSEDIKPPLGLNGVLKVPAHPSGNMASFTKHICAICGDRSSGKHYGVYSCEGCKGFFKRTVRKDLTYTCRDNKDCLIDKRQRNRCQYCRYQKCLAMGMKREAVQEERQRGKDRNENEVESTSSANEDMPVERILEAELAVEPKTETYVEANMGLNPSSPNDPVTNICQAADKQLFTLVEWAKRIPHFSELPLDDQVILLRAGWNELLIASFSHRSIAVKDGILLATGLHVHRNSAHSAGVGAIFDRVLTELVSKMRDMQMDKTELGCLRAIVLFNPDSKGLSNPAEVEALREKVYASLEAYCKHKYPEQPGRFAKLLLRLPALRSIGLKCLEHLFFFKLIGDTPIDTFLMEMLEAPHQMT
In short: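 Agonist-mode beta-lactamase reporter assay: HEK 293T RXR-alpha-UAS-bla cells treated 16 hr at 37 C with compounds, 9-cis retinoic acid as positive control. LiveBLAzer FRET substrate, 405 nm excitation, 460/530 nm emission.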

[14] = qHTS assay to identify small molecule agonists of the retinoic acid receptor (RAR) signaling pathway (AID 1159553); details: C3RL4 RARE luciferase reporter, agonist, 6 h; activation: at 73.3 µM (top of the series) unless noted; further: on the % scale 0 is the no-effect control and ±100 the full control effect
In short: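 Cell line C3RL4, RARE luciferase reporter. Treatment: compounds in DMSO, 6 hr, 37 C, 5% CO2, after overnight plating. Detection: luminescence, 30 min RT after reagent.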

c1ccc(SSc2ccccc2)cc1
inactive: Potency [1] | Potency [2] | Potency [3] | Potency [4] | Potency [5] | Potency [6] | Potency [7] | Potency [8]

C/C=C/C=C/COC(=O)C(C)C
inactive: Potency [1] | Potency [2] | Potency [3] | Potency [4] | Potency [6] | Potency [9] | Potency [10]

O=c1[nH]c2ccccc2n1CCCN1CCN(C(c2ccccc2)c2ccccc2)CC1
inactive: Potency [1] | Potency [2] | Potency [3] | Potency [4] | Potency [6] | Potency [9] | Potency [7]
active: Potency [8] 23.7 µM

CN(C)[C@@H](CCOc1cccc2ccccc12)c1ccccc1
active: Potency [10] 21.3 µM | Potency [11] 29.8 µM
inactive: Potency [2] | Potency [3] | Potency [4]

OC[C@@H](O)[C@@H](O)CO
inactive: Potency [1] | Potency [2] | Potency [3] | Potency [12] | Potency [5] | Potency [6] | Potency [9] | Potency [13] | Potency [10] | Potency [7] | Potency [11] | Potency [14]

CC(C)(C)CC(C)(C)c1ccc(Nc2ccc(C(C)(C)CC(C)(C)C)cc2)cc1
inactive: viability change, negative = cytotoxic [1] 20.6% [at 6.95 µM] | activity, negative = cytotoxic [2] -7.48% [at 6.95 µM] | activation [3] -2.77% [at 6.95 µM] | activity, negative = cytotoxicity [12] -0.0922% [at 8.39 µM] | activity change, negative = inhibition [5] 1.61% [at 8.39 µM] | viability change, negative = cytotoxic [6] -3.55% [at 6.97 µM] | activation [9] 15.6% [at 6.97 µM] | activation [13] 3.93% [at 6.98 µM] | activity change, negative = cytotoxicity [10] 2.3% [at 6.97 µM] | activity change, negative = cytotoxicity [7] 0.648% [at 8.39 µM] | activity, negative = inhibition [11] -23.1% [at 8.39 µM] | activation [14] -3.08% [at 8.36 µM] | viability change, negative = cytotoxic [8] 0.525% [at 8.39 µM]

C=CC(=O)Nc1cc2c(Nc3ccc(F)c(Cl)c3)ncnc2cc1OCCCN1CCOCC1
inactive: Potency [1] | Potency [3] | Potency [5]
active: Potency [2] 15.1 µM | Potency [4] 16.9 µM | Potency [10] 4.77 µM | Potency [11] 7.5 µM | Potency [8] 23.7 µM

CCc1cccc(CC)c1NC(=O)CN(CC(=O)O)CC(=O)O
inactive: Potency [1] | Potency [2] | Potency [3] | Potency [12] | Potency [5] | Potency [6] | Potency [9] | Potency [13] | Potency [10] | Potency [7] | Potency [11] | Potency [14] | Potency [8]

Cc1ccc(O)c(O)c1
inactive: Potency [1] | Potency [2] | Potency [3] | Potency [4] | Potency [6] | Potency [9] | Potency [13] | Potency [10]

CCc1ccc(Br)cc1
inactive: Potency [1] | Potency [2] | Potency [3] | Potency [12] | Potency [5] | Potency [6] | Potency [9] | Potency [13] | Potency [10] | Potency [7] | Potency [11] | Potency [14] | Potency [8]

C[Si](Cl)(c1ccccc1)c1ccccc1
inactive: Potency [1] | Potency [2] | Potency [3] | Potency [4] | Potency [5] | Potency [6] | Potency [13] | Potency [10] | Potency [7] | Potency [8]

O=C1C(c2[nH]c3ccc(S(=O)(=O)O)cc3c2O)=Nc2ccc(S(=O)(=O)O)cc21
inactive: Potency [1] | Potency [2] | Potency [3] | Potency [4] | Potency [5] | Potency [6] | Potency [9] | Potency [10] | Potency [11] | Potency [8]

COC(=O)c1ccccc1C
inactive: Potency [1] | Potency [2] | Potency [3] | Potency [12] | Potency [5] | Potency [6] | Potency [9] | Potency [13] | Potency [10] | Potency [7] | Potency [11] | Potency [14] | Potency [8]

C=Cc1cccc(C)c1
inactive: Potency [1] | Potency [2] | Potency [3] | Potency [12] | Potency [5] | Potency [6] | Potency [9] | Potency [13] | Potency [10] | Potency [7] | Potency [11] | Potency [14] | Potency [8]

Cc1ccc(C)cc1
inactive: Potency [1] | Potency [2] | Potency [3] | Potency [12] | Potency [5] | Potency [6] | Potency [9] | Potency [13] | Potency [10] | Potency [7] | Potency [11] | Potency [14] | Potency [8]

Cc1cc(-c2ccc(N=Nc3cc(S(=O)(=O)O)c4ccccc4c3N)c(C)c2)ccc1N=Nc1cc(S(=O)(=O)O)c2ccccc2c1N
active: Potency [5] 30.8 µM
inactive: Potency [2] | Potency [3] | Potency [12] | Potency [6] | Potency [9] | Potency [13] | Potency [10] | Potency [7] | Potency [14] | Potency [8]

CCCCOC(=O)CO
inactive: Potency [1] | Potency [2] | Potency [3] | Potency [12] | Potency [5] | Potency [6] | Potency [9] | Potency [13] | Potency [10] | Potency [7] | Potency [8]

Clc1sc(Cl)c(Cl)c1Cl
inactive: Potency [1] | Potency [2] | Potency [3] | Potency [12] | Potency [5] | Potency [6] | Potency [9] | Potency [13] | Potency [10] | Potency [7]

C=CCn1c(=O)n(CC=C)c(=O)n(CC=C)c1=O
inactive: Potency [1] | Potency [2] | Potency [3] | Potency [12] | Potency [5] | Potency [6] | Potency [9] | Potency [10] | Potency [7] | Potency [11] | Potency [14] | Potency [8]

O[C@@H]([C@H](O)[C@H](O)CBr)[C@H](O)CBr
inactive: Potency [1] | Potency [2] | Potency [3] | Potency [12] | Potency [5] | Potency [6] | Potency [9] | Potency [13] | Potency [10] | Potency [7] | Potency [14] | Potency [8]

COC(C)=O
inactive: Potency [1] | Potency [2] | Potency [3] | Potency [12] | Potency [5] | Potency [6] | Potency [9] | Potency [13] | Potency [10] | Potency [7] | Potency [11] | Potency [14]

Cc1c(F)c(N2CCNC(C)C2)cc2c1c(=O)c(C(=O)O)cn2C1CC1 (centres undefined)
inactive: Potency [1] | Potency [2] | Potency [3] | Potency [12] | Potency [5] | Potency [6] | Potency [9] | Potency [10] | Potency [7] | Potency [11] | Potency [14] | Potency [8]
